IL1B secr inh = qHTS for Inhibitors of Inflammasome Signaling: IL-1-beta AlphaLISA Primary Screen | THP-1 LPS/ATP IL-1B secretion, AlphaLISA, 16 h; active compounds read low | activity change, % at 57.5 µM | hit rate 4.7% among 360,000 | AID 743279, 2014; in the data active means activity change below about -50%; inconclusive means mostly about -30% to -49%
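Secreted IL-1B measured by AlphaLISA bead assay after 16 h compound exposure of THP-1 cells; compounds (final up to 57.5 uM) added 1 h before LPS (250 ng/mL) and ATP (1.25 mM) stimulation; lower signal means less secretion.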
CtBP-E1A blk = qHTS Assay for Inhibitors of the CtBP/E1A Interaction; CtBP / adenovirus E1A interaction (AlphaScreen); AlphaScreen GST-E1A/His-CtBP binding, 1536-well; active compounds read low; activity change, % (concentration not given with the values); hit rate 0.49% among 340,000; in the data active means activity change below about -65%; inconclusive means mostly about -30% to -63%
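Homogeneous bead-based format: GST-tagged E1A captured on glutathione donor beads, His-tagged CtBP on nickel acceptor beads; compounds precede bead addition by 2 h at 37 °C.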
DT40 TDP1 no CPT = qHTS for Inhibitors of human tyrosyl-DNA phosphodiesterase 1 (TDP1): qHTS in cells in absence of CPT | DT40 Tdp1-/- hTDP1 cells, no CPT, ATP luminescence, 48 h | Potency, µM (doses to about 46.2 µM), without a hit: at the highest dose activity change, negative = growth inhibition, usual class: inhibitors | hit rate 15% among 420,000 | AID 686978, 2013; further: potency means the concentration at half of the fitted maximal effect; nearly all actives have a fitted effect of over 55% in size
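Compound effects on proliferation are scored in DT40 Tdp1-/-;hTDP1 cells in the absence of CPT. ATP levels (CellTiter-Glo luminescence) are recorded after a ≥48 hr, 37 °C incubation.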
Six1-Eya2 inh = qHTS Assay for Inhibitors of the Six1/Eya2 Interaction. Homeobox protein SIX1 (Homo sapiens) + Protein phosphatase EYA2 (Homo sapiens), …. AlphaScreen GST-Six1/His-Eya2 binding, biochemical; active compounds read low. activity change, % (test concentration not listed). hit rate 0.56% among 360,000. AID 651725, 2012; in the data active means activity change below about -65%; inconclusive means mostly about -30% to -63%
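GST-Six1 + His-Eya2 (5X stock: 250/500 nM); Tris pH 8.0, 300 mM NaCl, 0.05% BSA, 0.02% Tween 20; GSH donor/Ni acceptor beads; 1 h 37 °C dark; AlphaScreen readout.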
DT40 TDP1 CPT = qHTS for Inhibitors of human tyrosyl-DNA phosphodiesterase 1 (TDP1): qHTS in cells in presence of CPT | chicken DT40 Tdp1-/-;hTDP1 cells + 20 nM CPT, ATP luminescence, 48 h | Potency, µM (series often up to 46.2 µM), for the others: at the highest dose activity change, negative = growth inhibition, actives largely listed as inhibitors | hit rate 12% among 420,000; further: potency means the concentration at half of the fitted maximal effect; nearly all actives have a fitted effect of over 55% in size
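Chicken DT40 Tdp1-/- cells complemented with human TDP1, 400 cells/well, exposed to compounds plus 20 nM camptothecin for at least 48 h at 37 C; viability read as ATP content by CellTiter-Glo luminescence.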
TDP1 block = qHTS Assay for Inhibitors of Tyrosyl-DNA Phosphodiesterase (TDP1) | recombinant TDP1, AlphaScreen DNA substrate cleavage | Potency, µM (top dose mostly 130 µM), without a hit: at the top dose activity change, negative = inhibition, hits mostly inhibitors | hit rate 0.28% among 350,000 | AID 485290, 2010; further: potency means the concentration at half of the fitted maximal effect; nearly all actives have a fitted effect of over 40% in size
Target sequence (Q9NUW8 whole entry, looked up): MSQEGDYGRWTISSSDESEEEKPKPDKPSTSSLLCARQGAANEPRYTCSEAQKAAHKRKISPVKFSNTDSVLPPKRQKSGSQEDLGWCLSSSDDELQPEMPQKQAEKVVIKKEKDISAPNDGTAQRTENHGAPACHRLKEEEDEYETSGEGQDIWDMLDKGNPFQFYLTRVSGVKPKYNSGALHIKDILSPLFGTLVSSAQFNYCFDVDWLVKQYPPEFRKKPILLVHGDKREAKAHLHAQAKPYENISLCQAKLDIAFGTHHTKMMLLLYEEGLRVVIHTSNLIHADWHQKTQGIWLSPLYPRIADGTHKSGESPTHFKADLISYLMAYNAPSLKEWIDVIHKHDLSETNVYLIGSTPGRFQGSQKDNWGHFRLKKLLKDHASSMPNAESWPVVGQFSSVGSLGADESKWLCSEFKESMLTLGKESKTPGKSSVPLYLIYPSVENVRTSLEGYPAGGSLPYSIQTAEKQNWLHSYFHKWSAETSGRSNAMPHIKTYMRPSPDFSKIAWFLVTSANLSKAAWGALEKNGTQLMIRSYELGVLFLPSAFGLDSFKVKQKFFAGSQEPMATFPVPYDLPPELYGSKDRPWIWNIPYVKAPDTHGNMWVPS
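Steps: enzyme plus compound, 15 min RT; add biotin/phosphotyrosine-FITC oligonucleotide (15 nM final), react 5 min; add donor/acceptor beads (10 ug/ml final), 10 min; read AlphaScreen. Tdp1 at 1 nM final.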
* hit, by the source's call; ? = inconclusive; . = no result given. Shown are actives, neighbours in structure and some others; about 18% of the full set was active somewhere. Unless noted, the call rests on the fitted dose curve; in most records, active means well fitted curve in the direction sought with a large enough effect; inconclusive means small, poorly fitted or top-dose-only effect, or another doubt; inactive means no such curve, though single readings can be large; an effect the other way counts as inactive or inconclusive. On the % scale 0 is the no-effect control and ±100 the full control effect.

SMILES	IL1B secr inh	CtBP-E1A blk	DT40 TDP1 no CPT	Six1-Eya2 inh	DT40 TDP1 CPT	TDP1 block
O=C1[C@@H](Oc2ccccc2)[C@@H](c2ccncc2)N1c1ccccc1	-18	7	18µM*	3	?	.
O=C(NCc1ccc(C(F)(F)F)cc1)c1ccc(-c2ccc(F)c(F)c2)c2ccoc12	?	20	?	13	?	.
COc1ccc(NS(=O)(=O)c2ccc(C)c(C(=O)N(C)CC(=O)Nc3cccc(OC)c3)c2)cc1	-21	0	?	-8	?	1%
CC(=O)Nc1cccc(C(=O)NC2CCCc3c2cnn3-c2ccccc2F)c1 (centres undefined)	38	5	0%	0	-2%	3%
Cc1cc(C)n(-c2ccc(C(=O)OCC(=O)Nc3ccc(S(N)(=O)=O)cc3)cc2)n1	-1	10	-12%	6	?	-5%
Cc1cc(NC(=O)CSc2nccn2-c2cccc(C)c2C)no1	19	4	21µM*	-2	?	4%
O=C(Nc1ccncc1)Nc1ccc(F)c(Cl)c1	?	.	?	5	16µM*	-4%
CSCCC(Nc1ncnc2ccc(Br)cc12)C(=O)O (centres undefined)	53	3	-12%	-7	?	2%
O=C(CNCc1ccccc1)Nc1ccc(Oc2ccccc2)cc1	-58*	-8	?	5	14%	-4%
Cc1cc(C)nc(SCC(=O)NC2=NN=C(c3ccc(Br)cc3)CS2)n1	-83*	-15	13µM*	-13	13µM*	4%
O=C(NCc1ccco1)c1cccc(S(=O)(=O)N2CCN(Cc3ccccc3)CC2)c1	-14	-1	-28%	-8	-14%	.
CN1CCN(c2ncnc3scc(-c4ccccc4Cl)c23)CC1	?	-8	9.2µM*	-2	?	2%
CC(C)CCC(CCNCc1ccccn1)c1ccc(Cl)cc1 (centres undefined)	-98*	0	15µM*	6	-89%	.
COc1ccc2cnn(-c3ccccc3)c(=O)c2c1OC	-18	5	?	7	?	4%
O=C(Nc1ccc(Cl)cc1)Nc1nc(-c2ccccc2O)cs1	-69*	4	4.6µM*	2	5.2µM*	-4%
CCOc1ccc(NS(=O)(=O)c2ccc(C(=O)N3CCCCC3)cc2)cc1	32	3	13µM*	1	15µM*	5%
Cc1nnc(C)n1/N=C/c1cc2ccccc2nc1Cl	92	7	2.9µM*	-24	2.6µM*	7%
C=CCn1cnc2c(c1=O)c1nc3ccccc3nc1n2/N=C/c1cc(OC)c(OC)c(OC)c1	-5	?	3.3µM*	-27	4.1µM*	-2%
O=C(N/N=C/c1ccc([N+](=O)[O-])o1)c1ccc(O)cc1	63	?	2.9µM*	-27	2.9µM*	-2%
C/C(N)=C(/C#N)C(=O)CSc1nc2cc(Cl)ccc2s1	0	-3	-21%	-14	?	-6%
O=C(O)c1ccc(N2CCN(c3ccc(Cl)cc3)CC2)c([N+](=O)[O-])c1	-4	-7	-4%	1	11%	.
COc1ccc(S(=O)(=O)Oc2ccc(C(=S)N3CCOCC3)cc2OC)cc1	-8	-2	?	-10	?	4%
CC(C)c1ccc(CN2CCC2(C)C(=O)Nc2cccc(Oc3ccccc3)c2)cc1 (centres undefined)	29	8	18µM*	14	?	.
CCN(CC)c1ccc(O)c(C=Nc2ccc(C)c(C)c2)c1	-8	0	-10%	7	0%	5%
CCc1ccc(CNC(=O)c2sc3ncccc3c2-n2c(C)ccc2C)cc1	.	.	21µM*	.	15µM*	5%
SMILES	IL1B secr inh	CtBP-E1A blk	DT40 TDP1 no CPT	Six1-Eya2 inh	DT40 TDP1 CPT	TDP1 block
Cc1occc1C(=O)N/N=C/C=C/c1ccccc1[N+](=O)[O-]	-62*	-12	1%	-6	7%	7%
O=C(COC(=O)/C=C/c1ccco1)NC1CCCCC1	-13	-1	-18%	-15	-26%	50µM*
Cc1ccc(-c2cc(=O)[nH]c3ccccc23)cc1	-4	-1	7.3µM*	-3	9.2µM*	.
[O-]/C(=C(\C(=S)Nc1cccc2ccccc12)[n+]1cccc(CO)c1)c1ccc(Cl)s1	0	-12	-23%	-8	-23%	7%
CC(=O)[C@@]1(O)CC[C@H]2[C@@H]3CCC4=CC(=O)CC[C@]4(C)[C@H]3[C@@H](O)C[C@@]21C	-12	2	-16%	-4	-18%	6%
COc1cccc(NC(=S)N(CCc2nc3cc(C)c(C)cc3[nH]2)Cc2cccnc2)c1	8	10	-71%	-2	23µM*	8%
O=C(NCc1ccncc1)c1cc(-c2ccc(Cl)cc2)oc1C(F)(F)F	?	.	18µM*	-1	?	1%
O=C(COc1cccc2ccccc12)N1CCN(c2ccccc2)CC1	-10	0	?	-20	?	7%
O=C(Nc1ccc(Oc2cccnc2)cc1)C1CCN(Cc2cc(Cl)ccc2O)CC1	-4	.	13µM*	?	8.2µM*	2%
O=C(CSc1ccc(Cl)cc1)Nn1cnnc1	-5	2	?	4	18µM*	4%
O=C(CCCCn1c(=O)c2ccccc2n(CC(=O)Nc2cccc(F)c2)c1=O)NCc1ccco1	-5	-2	?	-12	-17%	2%
O=C(CCCCn1c(=O)[nH]c2ccccc2c1=O)N1CCN(c2cccc(C(F)(F)F)c2)CC1	-27	0	?	-1	16µM*	4%
CC(C)(C)OC(=O)N1CCN(C(c2ccnc3ccccc23)c2nnnn2-c2ccc3c(c2)OCCO3)CC1 (centres undefined)	6	-4	16µM*	-10	?	.
